The values below come from PubChem BioAssay (NCATS).

The source made the active and inactive calls. Calls follow the shape of the full dose curve.

This assay can be described thus: qHTS drug screen for cell cycle checkpoint inhibitors in PARPi-resistant BRCA-mutant ovarian cancer cell lines. (AID 1963452). To be noted: PEO1/OlaR viability, CellTiter-Glo luminescence, 96 h; for Z-AUC: stronger effect = lower value. The method, boiled down:
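PEO1, PEO4 and PEO1/OlaR ovarian cancer cells, 600 per well, exposed 96 h at 37C to a dilution series. Viability read by CellTiter-Glo luminescence, normalized to DMSO and empty wells; activity summarized as Z-AUC.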
For orientation: qHTS replaces the single test concentration by a dilution series.

[1] abbreviates: measured here: PEO1 parental Z-AUC.
Potency is read from the fitted curve at half-maximal effect.

Regarding `CN1C(C(=O)Nc2ccccn2)=C(O)c2sccc2S1(=O)=O`, the Z-AUC is 1.5 (inactive). Further, the Z-AUC under setting [1] stood at 1.16. For the same molecule, the Z-AUC (measured here: PEO4 Z-AUC) amounted to 1.02.

As for `COC1=C(OC)C(=O)C(CCCCCCCCCCO)=C(C)C1=O`, the Z-AUC is -0.864 (inactive). Also, under setting [1], the Z-AUC was -1.14. Moreover, the Z-AUC (measured here: PEO4 Z-AUC) is -0.303.

In the case of `COCCCN1CCC(NC(=O)c2cc(Cl)c(N)c3c2OCC3)CC1`, the Z-AUC was 1.78 (inactive). The Z-AUC under setting [1] worked out at 1.56. Besides, the Z-AUC (measured here: PEO4 Z-AUC) stood at 1.58.

As for `C[C@@H](c1ncncc1F)[C@](O)(Cn1cncn1)c1ccc(F)cc1F`, the Z-AUC is -0.415 (inactive). Besides, the Z-AUC under setting [1] was found to be 1.15. Also, the Z-AUC (measured here: PEO4 Z-AUC) amounted to 0.481.

`NCCCCNCCCN`: the Z-AUC is 0.434 (inactive). For the same molecule, the Z-AUC under setting [1] amounted to 1.13. Besides, for the setting “measured here: PEO4 Z-AUC”, the Z-AUC stood at 0.641.

With `CCCCc1ccc2nc(NC(=O)OC)[nH]c2c1`, the Potency is 38.9 nM (active). Besides, the Z-AUC under setting [1] is -1.68. The Z-AUC (measured here: PEO4 Z-AUC) was -1.66.

In the case of `Cc1cccc(-c2[nH]ncc2-c2ccc3ncccc3n2)n1`, the Z-AUC is -0.435 (inactive). Besides, the Z-AUC under setting [1] came out at 0.556. In addition, where the note is “measured here: PEO4 Z-AUC”, the Z-AUC came out at 0.305.

As for `Cc1c(OCC(F)(F)F)ccnc1CS(=O)c1nc2ccccc2[nH]1` (configuration not stated), the Z-AUC is 1.49 (inactive). The Z-AUC under setting [1] was 0.689. Besides, where the note is “measured here: PEO4 Z-AUC”, the Z-AUC is 0.798.

As for `c1ccc2[nH]c(-c3cscn3)nc2c1`, the Z-AUC was -1.4 (inactive). For the same molecule, the Z-AUC under setting [1] was -0.204. The Z-AUC (measured here: PEO4 Z-AUC) stood at 0.0577.

Regarding `CCN(CC)C(=S)SSC(=S)N(CC)CC`, the Z-AUC is 0.318 (inactive). For the same molecule, the Z-AUC under setting [1] is 0.214. In addition, the Z-AUC (measured here: PEO4 Z-AUC) came out at 0.454.

For `COc1ccc2cc([C@H](C)C(=O)O)ccc2c1`, the Z-AUC is -0.4 (inactive). For the same molecule, under setting [1], the Z-AUC was -0.248. The Z-AUC (measured here: PEO4 Z-AUC) was -0.0585.

In the case of `CC(C)Oc1ccc2c(=O)c(-c3ccccc3)coc2c1`, the Z-AUC is 0.208 (inactive). Further, the Z-AUC under setting [1] was -0.757. Also, the Z-AUC (measured here: PEO4 Z-AUC) was -0.189.

With `CNC[C@H](O)c1ccc(O)c(O)c1`, the Z-AUC was 0.904 (inactive). Besides, under setting [1], the Z-AUC stood at 1.34. For the same molecule, the Z-AUC (measured here: PEO4 Z-AUC) is 1.03.

With `Cc1c(C(=O)NN2CCCCC2)nn(-c2ccc(Cl)cc2Cl)c1-c1ccc(Cl)cc1`, the Z-AUC was -1.52 (inactive). Under setting [1], the Z-AUC is -0.747. Besides, for the setting “measured here: PEO4 Z-AUC”, the Z-AUC was -0.695.

With `Nc1nc(OCc2ccccc2)c2[nH]cnc2n1`, the Z-AUC is 0.131 (inactive). The Z-AUC under setting [1] came to 0.393. Besides, the Z-AUC (measured here: PEO4 Z-AUC) came out at 0.209.

As to `Cc1cc2c(s1)Nc1ccccc1N=C2N1CCN(C)CC1`, the Z-AUC was -0.767 (inactive). In addition, the Z-AUC under setting [1] is -0.886. For the same molecule, the Z-AUC (measured here: PEO4 Z-AUC) was -0.45.

As for `O=C1NC(=O)C(c2ccccc2[N+](=O)[O-])=C1Nc1ccc(O)c(Cl)c1`, the Z-AUC is 0.891 (inactive). The Z-AUC under setting [1] is 0.49. Moreover, the Z-AUC (measured here: PEO4 Z-AUC) turned out to be 0.349.

For the molecule `O=C(CCc1ccc(O)cc1)c1c(O)cc(O)cc1O`, the Z-AUC is -0.868 (inactive). The Z-AUC under setting [1] is -0.361. The Z-AUC (measured here: PEO4 Z-AUC) was -0.52.

On to `CCCCN(CCCC)CCC(O)c1cc2c(Cl)cc(Cl)cc2c2cc(C(F)(F)F)ccc12` (configuration not stated), for which the Z-AUC was -0.995 (inactive). Further, the Z-AUC under setting [1] was -1.16. Moreover, the Z-AUC (measured here: PEO4 Z-AUC) was -0.882.
